Results taken from the antibiotic and cytotoxicity screens of Wong et al. (2023).
Out of some 39,000 compounds screened, about 3,300 (8.5%) were called active. The sample holds actives, similar compounds and a random draw of the others, so the mix is not that of the screen.

system: HepG2; assay: cytotoxicity call (relative viability < 0.9); conditions: 10 µM

`C[N+]1(C)C2CCC1CC(OC(=O)C(CO)c1ccccc1)C2.O=[N+]([O-])[O-]` (stereo not drawn) was tested. Which cytotoxicity call did it give?
Its cytotoxicity call is “inactive”.

For `NCCc1nc2ccccc2[nH]1`, which cytotoxicity call is on record?
Its cytotoxicity call is “inactive”.

For `CCN(Cc1ccc(Cl)nc1)C(=C[N+](=O)[O-])NC`, which cytotoxicity call is on record?
Its cytotoxicity call is “inactive”.

For `O=C(O)c1cc(Cl)ccc1Cl`, which cytotoxicity call is on record?
Its cytotoxicity call is “inactive”.

`O=C(NC[C@H]1CCC2(CCNCC2)O1)C1CC1` was tested. Which cytotoxicity call did it give?
Its cytotoxicity call is “inactive”.

`COc1ccc(OC)c(CN)c1` was tested. Which cytotoxicity call did it give?
Its cytotoxicity call is “inactive”.

With `NCCc1ccc(C(=O)c2ccccc2)cc1` as the compound, how does the cytotoxicity call read?
Its cytotoxicity call is “inactive”.

With `Br.CN1C2CC(OC(=O)C(CO)c3ccccc3)CC1C1OC12` (stereo not drawn) as the compound, how does the cytotoxicity call read?
The cytotoxicity call was “inactive”.

With `CC12CCC3C(CCC45OC4C(O)=C(C#N)CC35C)C1CCC2O` (stereo not drawn) as the compound, how does the cytotoxicity call read?
Its cytotoxicity call is “inactive”.

How did the cytotoxicity call turn out when `C=C1[C@H]2CC[C@H]3[C@]4(C)C[C@H](O[C@H]5O[C@@H](CO)[C@@H](OS(=O)(=O)O)[C@H](OS(=O)(=O)O)[C@H]5OC(=O)CC(C)C)C[C@@H](C(=O)O)[C@H]4CC[C@]3(C2)[C@H]1O` was run?
The cytotoxicity call was “inactive”.

For `CC(C)C12OC1C1OC13C1(C)CCC4=C(COC4=O)C1CC1OC13C2O` (stereo not drawn), which cytotoxicity call is on record?
The cytotoxicity call was “active”.

Which cytotoxicity call does the source give for `CC1=C(O)C(=O)C=C2C1=CC=C1C2(C)CCC2(C)C3CC(C)(C(=O)O)CCC3(C)CCC12C` (stereo not drawn) here?
Its cytotoxicity call is “active”.

`CCC(CO)NC(=O)C1C=C2c3cccc4c3c(cn4C)CC2N(C)C1.O=C(O)C=CC(=O)O` (stereo not drawn) was tested. Which cytotoxicity call did it give?
The cytotoxicity call was “inactive”.

Which cytotoxicity call does the source give for `C[C@]12CC[C@](C)(O1)[C@H](C(=O)O)[C@@H]2C(=O)O` here?
Its cytotoxicity call is “inactive”.

How did the cytotoxicity call turn out when `O=S(=O)(N[C@H]1CCO[C@]2(CCNC2)C1)C1CC1` was run?
Its cytotoxicity call is “inactive”.

`NCC1(c2ccc(Cl)cc2)CC1` was tested. Which cytotoxicity call did it give?
Its cytotoxicity call is “inactive”.

For `C[C@H]1CN([C@@H](C)CO)C(=O)CCCn2nncc2CO[C@@H]1CN(C)C(=O)Oc1ccc2ccccc2c1`, which cytotoxicity call is on record?
The cytotoxicity call was “inactive”.

`NCc1cccnc1` was tested. Which cytotoxicity call did it give?
The cytotoxicity call was “inactive”.

With `NC1Cc2ccccc2C1` as the compound, how does the cytotoxicity call read?
The cytotoxicity call was “inactive”.

How did the cytotoxicity call turn out when `NCCO.NCCO.O[AsH]O[AsH]O` (stereo not drawn) was run?
The cytotoxicity call was “active”.

Which cytotoxicity call does the source give for `O=C([O-])Cc1ccccc1.[Na+]` here?
Its cytotoxicity call is “inactive”.

For `CC1OC(OC2CC(O)C3(CO)C4C(O)CC5(C)C(C6=CC(=O)OC6)CCC5(O)C4CCC3(O)C2)C(O)C(O)C1O.O.O.O.O.O.O.O.O` (stereo not drawn), which cytotoxicity call is on record?
The cytotoxicity call was “active”.

How did the cytotoxicity call turn out when `C[C@@H]1CN([C@H](C)CO)C(=O)c2c(c3ccccc3n2C)-c2ccccc2CO[C@H]1CN(C)C(=O)Oc1ccccc1` was run?
The cytotoxicity call was “inactive”.

Which cytotoxicity call does the source give for `[N-]=[N+]=Nc1ccc2[nH]ccc2c1` here?
The cytotoxicity call was “inactive”.

`C[C@]12C(=O)OC(=O)[C@]1(C)[C@H]1CC[C@H]2O1` was tested. Which cytotoxicity call did it give?
The cytotoxicity call was “active”.

For `CO[C@H]1C[C@H](O[C@H]2CC[C@]3(C=O)[C@H]4CC[C@]5(C)[C@@H](C6=CC(=O)OC6)CC[C@]5(O)[C@@H]4CC[C@]3(O)C2)O[C@H](C)[C@H]1O`, which cytotoxicity call is on record?
Its cytotoxicity call is “active”.

Which cytotoxicity call does the source give for `CCN1C[C@H]2C[C@H](C(=O)NCC3CC3)[C@@H](C1)O2` here?
Its cytotoxicity call is “inactive”.

For `Cn1cc(C(=O)Nc2nn[nH]n2)c2ccccc21`, which cytotoxicity call is on record?
The cytotoxicity call was “inactive”.

`C[C@@H](N)C(=O)N[C@@H](CO)C(=O)N[C@H](C(=O)N[C@H](C(=O)N[C@H](C(=O)N[C@@H](CC(N)=O)C(=O)N[C@@H](Cc1ccc(O)cc1)C(=O)N[C@H](C(N)=O)[C@@H](C)O)[C@@H](C)O)[C@@H](C)O)[C@@H](C)O` was tested. Which cytotoxicity call did it give?
The cytotoxicity call was “inactive”.

With `CO[C@H]1[C@H](O)[C@@H](O[C@H]2[C@@H](C)O[C@@H](O[C@H]3[C@H](C)O[C@H](O[C@H]4CC[C@@]5(C)[C@@H](CC[C@@]6(O)[C@@H]5C[C@@H](O)[C@]5(C)[C@]6(O)CC[C@@]5(O)[C@@H](C)O)C4)C[C@@H]3OC)C[C@H]2OC)O[C@@H](C)[C@H]1O` as the compound, how does the cytotoxicity call read?
Its cytotoxicity call is “inactive”.

How did the cytotoxicity call turn out when `CCN(CC)S(=O)(=O)c1ccc(Cn2nc(C(=O)Nc3ccc(N4CCCCC4)cc3)c3ccccc32)cc1` was run?
Its cytotoxicity call is “inactive”.

Which cytotoxicity call does the source give for `CN1CCCN(Cc2ccc(CN)cc2)CC1` here?
Its cytotoxicity call is “inactive”.

For `CC1=C[C@H]2O[C@@H]3[C@H](O)[C@@H](O[C@H]4O[C@H](CO)[C@@H](O)[C@H](O)[C@H]4O)[C@](C)([C@@]2(CO)CC1)[C@]31CO1`, which cytotoxicity call is on record?
Its cytotoxicity call is “active”.

`CNC(=O)Oc1ccc2c(c1)C1(C)CCN(C)C1N2C` (stereo not drawn) was tested. Which cytotoxicity call did it give?
Its cytotoxicity call is “active”.

How did the cytotoxicity call turn out when `CCN(CC)C(=O)C1=NO[C@]2(CCNC2)C1` was run?
Its cytotoxicity call is “inactive”.

For `[N-]=[N+]=Nc1ccccc1C[C@@]1(C(=O)NCCN2CCOCC2)N=C(c2ccc(OCCCO)cc2)O[C@@H]1c1ccccc1N=[N+]=[N-]`, which cytotoxicity call is on record?
The cytotoxicity call was “inactive”.

With `NCCc1c[nH]c2ccccc12` as the compound, how does the cytotoxicity call read?
The cytotoxicity call was “inactive”.

How did the cytotoxicity call turn out when `Cc1cc[n+](C)cc1` was run?
The cytotoxicity call was “inactive”.

Which cytotoxicity call does the source give for `C1CNC[C@@H](N2CCCC2)C1` here?
Its cytotoxicity call is “inactive”.

`CCCC[C@@H](C)[C@@H](OC(=O)C[C@@H](CC(=O)O)C(=O)O)[C@H](C[C@@H](C)C[C@H](O)CCCC[C@@H](O)C[C@H](O)[C@H](C)N)OC(=O)C[C@@H](CC(=O)O)C(=O)O` was tested. Which cytotoxicity call did it give?
Its cytotoxicity call is “inactive”.

For `C[C@@H]1[C@H](O)[C@@H](C)/C=C\C=C/CC\C=C/C=C\C=C/C=C\[C@H](O[C@@H]2O[C@H](C)[C@@H](O)[C@H](N)[C@@H]2O)C[C@@H]2O[C@](O)(C[C@@H](O)[C@H](O)CC[C@@H](O)C[C@@H](O)C[C@@H](O)CC(=O)O[C@H]1C)C[C@H](O)[C@H]2C(=O)O`, which cytotoxicity call is on record?
The cytotoxicity call was “inactive”.

With `CC(=O)OC[C@]12CCC(C)=C[C@H]1O[C@@H]1[C@H](O)[C@@H](OC(C)=O)[C@@]2(C)[C@]12CO2` as the compound, how does the cytotoxicity call read?
Its cytotoxicity call is “active”.

For `CN[C@H]1C[C@@H](N)[C@H](O)[C@@H](O[C@@H]2O[C@H](CO)[C@H](O)[C@@H]3O[C@@]4(O[C@H]23)O[C@H]([C@@H](N)CO)[C@H](O)[C@H](O)[C@H]4O)[C@@H]1O`, which cytotoxicity call is on record?
The cytotoxicity call was “inactive”.

With `CCNC(=O)[C@H]1O[C@@H](n2cnc3c(N)ncnc32)[C@H](O)[C@@H]1O` as the compound, how does the cytotoxicity call read?
Its cytotoxicity call is “inactive”.

With `COC(=O)C[C@@H]1CC[C@H]2NC[C@H](O)COC[C@@H]2O1` as the compound, how does the cytotoxicity call read?
Its cytotoxicity call is “inactive”.

How did the cytotoxicity call turn out when `Cc1[nH]c2ccccc2c1CCN` was run?
Its cytotoxicity call is “inactive”.

With `Nc1ncnc2c1ncn2CCOCP(=O)(O)O` as the compound, how does the cytotoxicity call read?
Its cytotoxicity call is “inactive”.

`c1cc(N2CCNCC2)ccn1` was tested. Which cytotoxicity call did it give?
Its cytotoxicity call is “inactive”.
